# Lassa entry inh – blocks Lassa virus binding to or entry into cells; hit rate 1.2% among 300,000; Potency, µM (series often up to 37.9 µM), for the others: at the top dose activity change, negative = inhibition, actives largely listed as inhibitors; Lassa virus pseudotype entry inhibition, cell reporter; calls by dose curve; tested in HEK293 cells; note: potency is the fitted concentration of half-maximal effect; nearly all actives have a fitted effect of over 50% in size
# HCV inh – blocks hepatitis C virus. Huh7.5.1 HCVcc-Cre infection, luciferase reporter, 44 h. Potency, µM (titrated, usually from 41.8 µM), for inactives: top-dose activity change, negative = inhibition, usual class: inhibitors. hit rate 3.4% among 340,000. AID 651820; note: potency is the fitted concentration of half-maximal effect
#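 Luciferase read-out (15 sec integration) after a 15 min room-temperature substrate step quantifies HCVcc-Cre infection. Cells, 1,000 per well, had compound added 4 h post-plating, then virus at ~0.5 moi, and were cultured 44 h.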
# HCMV antiviral – inhibitors of human cytomegalovirus; HFF cells, HCMV-luciferase reporter, 72 h; hits give low values; activity change, negative = inhibition, % at 57.5 µM; hit rate 4.5% among 410,000; in the data active = activity change below about -60%; inconclusive = no clear call, values can overlap the other calls; inactive = above about -39%
#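 Human foreskin fibroblasts infected with luciferase-reporter HCMV at MOI 1 PFU/cell, compounds at two doses. Luciferase measured 72 h post infection; normalized to buffer-only basal and Salinomycin (10uM) controls.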
# MARV entry inh – inhibitors of Marburg virus binding or cell entry; Marburg virus pseudotyped entry inhibition, cell reporter; hit rate 1.8% among 300,000; AID 540276; Potency, µM (series often up to 37.8 µM), without a hit: at the highest dose activity change, negative = inhibition, actives largely listed as inhibitors; calls by dose curve; tested in HEK293 cells; note: potency is the fitted concentration of half-maximal effect
# Pf growth 96h – inhibits malaria parasite growth, 96 h; hit rate 6.9% among 320,000; P. falciparum luciferase reporter growth, 96 h; Potency, µM (highest dose often 28.7 µM), inactives show top-dose activity change, negative = inhibition, most hits filed as inhibitors; AID 504834; note: potency is the fitted concentration of half-maximal effect
#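 Readout is luminescence from an integrated firefly luciferase in P. falciparum. Red cells, 2% hematocrit and 0.05% parasitemia final, were cultured with compound through two parasite generations (96 hours) at 37 C, 5% CO2.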
# Pf growth 48h – P. falciparum growth inhibition at 48 hours (one generation); P. falciparum luciferase growth in erythrocytes, 48 h; Potency, µM (series often up to 28.7 µM), without a hit: top-dose activity change, negative = inhibition, actives largely listed as inhibitors; hit rate 5.9% among 310,000; AID 504832; note: potency is the fitted concentration of half-maximal effect
#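 Erythrocytes infected with P. falciparum carrying an integrated firefly luciferase reporter (2% hematocrit, 0.1% parasitemia final) were exposed to compounds in RPMI 1640 with 0.5% Albumax at 37 C, 5% CO2. Growth inhibition was scored as reduced luminescence.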
# Starred values were filed as active, the others as inactive; ? = inconclusive; . = not tested or not shown; [ ] = dose if it differs, or a comment. Most compounds without a hit are left out; they make up all but 14% or so of the library. Unless noted, calls come from the whole dose curve; as a rule, active = well fitted inhibition curve with a large enough effect; inconclusive = small, poorly fitted or top-dose-only effect, or another doubt; inactive = no such curve, though single readings can be large or run the other way. % is set by controls: 0 for no effect and ±100 for the full control effect.
SMILES,Lassa entry inh,HCV inh,HCMV antiviral,MARV entry inh,Pf growth 96h,Pf growth 48h
O=C(CSc1nc2c([nH]c3ccccc32)c(=O)n1-c1cccc(Cl)c1)N1CCCC1,1%[46.1 µM],.,29,.,.,.
COCCCNC(=O)CC(c1cc(OC)c(OC)c(OC)c1)N1Cc2ccccc2C1=O (stereo not drawn),23%[46.1 µM],.,7,.,.,.
Cc1ccc(C(c2cc(Cl)c3cccnc3c2O)N2CCN(C)CC2)cc1 (stereo not drawn),?,?,.,?,?,4.1µM*
CC(C(=O)NCc1ccccc1)n1ccc2cc(S(=O)(=O)N3CCCC3)ccc21 (stereo not drawn),-21%[46.1 µM],.,-3,.,.,.
CCOC(=O)c1sc2ncn(CC(=O)Nc3cc(C)on3)c(=O)c2c1C,.,-3%,-32,.,7%,1%
CCCCCCSc1cc(-c2nc3cnccn3c2NCc2ccccc2)ccc1OC,.,17%,.,.,5.9µM*,7.4µM*
O=C(Nc1ccccn1)c1ccc(Cl)c(S(=O)(=O)N2CCCC2)c1,-16%,-2%,-12,11%[46.1 µM],-28%,?
O=C(OCc1nc(-c2ccccc2Cl)no1)c1ccco1,-3%,10%,-7,6%,6%,5%
CCN(CC)c1nc(C=Cc2ccc(N(C)C)cc2)c2nccnc2n1,.,.,-25,.,.,.
Cc1nnc(NC(=O)C(C)Sc2nnc(-c3ccco3)n2C)s1 (stereo not drawn),-7%,2%,-5,21%[46.1 µM],-18%,-12%
O=c1[nH]c(=O)n(C2OC(CO)C(O)C2O)cc1F (stereo not drawn),2µM*,?,.,?,.,.
CC1CN(S(=O)(=O)c2cc(C(=O)NCCC3=CCCCC3)ccc2Cl)CC(C)O1 (stereo not drawn),?,?,-82*,-26%[46.1 µM],?,10µM*
COC(=O)C(F)(F)Sc1c(C)[nH]c2ccccc12,12%,2%,45,9%,?,-5%
O=[N+]([O-])c1ccccc1-c1onc(-c2ccccc2Br)c1Br,.,.,11,.,.,.
O=C(NCCc1ccc(Cl)cc1)C1CCCN(c2ncnc3c2nc2n3CCCCC2)C1 (stereo not drawn),-6%[46.1 µM],?,-26,-5%[46.1 µM],?,?
c1ccc(-c2nnc3sc(-c4csc5c4CCCC5)nn23)cc1,?,?,?,?,23%,10µM*
COc1ccccc1CCNC(=O)CCc1c(C)c2cc3c(C)coc3c(C)c2oc1=O,18%[46.1 µM],.,?,-2%[46.1 µM],.,.
O=C(Cn1cnc2ccccc2c1=O)N1CCN(Cc2ccc3c(c2)OCO3)CC1,-9%,-17%,-19,16%,?,.
CCCNC(=O)N1C[C@H](O)COC[C@H]2O[C@@H](CC(=O)N[C@@H]3CCN(Cc4ccccc4)C3)CC[C@@H]21,.,.,-14,.,.,.
O=C(NNc1c(Cl)cc(Cl)cc1Cl)c1cccc([N+](=O)[O-])c1,0%,10µM*,-7,9%,?,-21%
O=C(CN1C(=O)COc2ccccc21)NCCN1CCOCC1,16%,4%,-75*,-2%[46.1 µM],3%,21%
O=C(NCc1ccccc1)C12CN(Cc3ccccc3)CC1C(c1ccc([N+](=O)[O-])cc1)=NO2 (stereo not drawn),.,-22%,13,.,?,12µM*
C=C(C)CNC(=S)N/N=C(\C)c1ccc(OC)cc1,?,?,-70*,?,-32%,13µM*
O=C(NCc1ccccc1)C1=C[C@H](c2ccc(Br)cc2)C[C@H](OCCCCO)O1,.,7%,25,.,.,.
Cc1ccc(OCCC(=O)N(CCC(C)C)c2c(N)n(Cc3ccccc3)c(=O)[nH]c2=O)cc1,?,-4%,.,-20%,?,10µM*
Nc1c(Cl)ncnc1N/N=C/c1cccnc1,-7%,9%,-13,22%[14.2 µM],7%,25%
Cc1ccc(C(=O)N/C(=C\c2ccc(Cl)cc2)C(=O)NC2CCCCC2)cc1,-9%[46.1 µM],.,-98*,.,.,.
COc1cc(C(=O)N2CCCCC2c2cc(C(=O)Nc3ccccc3)no2)cc(OC)c1C (stereo not drawn),.,.,-26,.,.,.

# Assay outcomes as filed in PubChem BioAssay.
